# From PubChem BioAssay
# HSF-1 act: increases HSF-1 driven luciferase reporter signal; NIH3T3-HGL HSF-1 luciferase reporter, MG132, 8 h; 100% = twice DMSO control signal; activation, % at 9 µM; hit rate 1.7% among 300,000; AID 504408;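 active means mean replicate activation of at least 50% with a set share of replicates each reaching 50%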
# p-CIP stab down: p/CIP protein destabilization; Q05BA5; F442A p/CIP-EGFP cells, EGFP fluorescence, 16 h; decrease of EGFP signal, % at 10 µM; hit rate 0.01% among 290,000; AID 1984;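 active means EGFP signal decrease of at least 30% at 10 µM or well 3 SD below plate mean, unless failing retest; inactive means the rest, including hits failing retest or dose response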
# Target sequence (Q05BA5 1-1403): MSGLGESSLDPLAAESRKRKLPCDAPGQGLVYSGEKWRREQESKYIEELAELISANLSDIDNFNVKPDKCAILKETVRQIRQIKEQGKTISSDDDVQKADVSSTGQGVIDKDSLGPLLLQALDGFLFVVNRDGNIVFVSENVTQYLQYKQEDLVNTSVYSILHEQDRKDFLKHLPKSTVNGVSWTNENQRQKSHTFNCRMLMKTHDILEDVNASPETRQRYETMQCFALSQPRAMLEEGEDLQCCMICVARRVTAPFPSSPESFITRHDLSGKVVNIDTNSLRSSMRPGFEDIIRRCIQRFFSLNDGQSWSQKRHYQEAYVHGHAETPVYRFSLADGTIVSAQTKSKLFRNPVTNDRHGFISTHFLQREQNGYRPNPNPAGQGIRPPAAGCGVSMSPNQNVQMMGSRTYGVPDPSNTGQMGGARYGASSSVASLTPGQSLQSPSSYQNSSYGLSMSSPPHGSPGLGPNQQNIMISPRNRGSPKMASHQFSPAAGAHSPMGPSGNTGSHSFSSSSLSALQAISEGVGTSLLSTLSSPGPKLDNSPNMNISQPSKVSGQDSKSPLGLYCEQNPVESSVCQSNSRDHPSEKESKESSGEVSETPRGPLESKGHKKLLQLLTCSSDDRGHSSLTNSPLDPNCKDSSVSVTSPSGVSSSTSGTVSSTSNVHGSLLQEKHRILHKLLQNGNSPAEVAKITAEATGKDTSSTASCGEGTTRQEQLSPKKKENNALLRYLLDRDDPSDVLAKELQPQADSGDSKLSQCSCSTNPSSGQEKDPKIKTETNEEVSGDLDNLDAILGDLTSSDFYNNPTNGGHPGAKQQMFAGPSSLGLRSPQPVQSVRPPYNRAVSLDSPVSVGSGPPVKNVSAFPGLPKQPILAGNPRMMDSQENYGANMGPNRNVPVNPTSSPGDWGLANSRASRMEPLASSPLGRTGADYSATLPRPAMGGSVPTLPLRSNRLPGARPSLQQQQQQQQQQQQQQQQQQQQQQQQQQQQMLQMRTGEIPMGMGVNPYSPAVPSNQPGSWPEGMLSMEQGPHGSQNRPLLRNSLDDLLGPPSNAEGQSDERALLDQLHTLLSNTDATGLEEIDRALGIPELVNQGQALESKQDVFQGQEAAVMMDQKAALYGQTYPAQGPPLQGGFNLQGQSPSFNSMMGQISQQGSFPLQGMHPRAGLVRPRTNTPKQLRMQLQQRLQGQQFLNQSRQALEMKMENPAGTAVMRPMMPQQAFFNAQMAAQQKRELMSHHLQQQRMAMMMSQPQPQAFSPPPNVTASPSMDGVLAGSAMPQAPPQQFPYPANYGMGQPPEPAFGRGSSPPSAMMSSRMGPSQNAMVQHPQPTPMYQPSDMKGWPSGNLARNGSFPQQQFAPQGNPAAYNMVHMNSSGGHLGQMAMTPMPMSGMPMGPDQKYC
# HSP90 inh: blocks HSP90-mediated luciferase refolding in reticulocyte lysate; Rabbit reticulocyte lysate, luciferase refolding luminescence, 3 h; inhibition, % at 5.6 µM; hit rate 0.91% among 290,000; AID 1789;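 active means inhibition above the screen-wide mean plus 3 SD, computed separately per campaign, cut at about 16% in these data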;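 further: inhibitors lower the luminescence because luciferase stays unfolded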
# Hsp70 act: transcriptional activators of Hsp70; HeLa Hsp70 promoter luciferase reporter, luminescence; scaled: vehicle 0, proteasome-inhibitor control 100%; activation, % at 10 µM; hit rate 0.04% among 200,000; AID 1203;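 active means activation above the mean across all tested compounds plus 3 SD, cutoff set per campaign, cut at about 5.5% in these data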
# NALP1 yeast inh: blocks the NALP1 inflammasome reconstituted in yeast. S. cerevisiae NALP1/ASC/caspase-1 growth, X-gal OD620, 72 h. inhibition, % at 10 µM. hit rate 0.61% among 280,000. AID 2071; in the data active means inhibition mostly above about 24%, no sharp cut-off; inactive means mostly below about 32%
# HSF1 inhib: HSF1 inhibition; NIH3T3-HGL HSE-luciferase, MG132-induced, luminescence 8 h; stronger effect = lower value; AID 2098; activity change, negative = inhibition, % at 7.5 µM (by protocol); hit rate 0.77% among 300,000;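 active means more than half of replicate wells show activity change below -50%, luminescence cut by over half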;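 further: luciferase reports HSF-1 transcriptional activity via heat shock element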
# Hits are given with their value; - = inactive; ? = inconclusive; . = no result shown. Sampled rows, rich in hits. Any-hit rate of the full collection: about 3.8%.
SMILES,HSF-1 act,p-CIP stab down,HSP90 inh,Hsp70 act,NALP1 yeast inh,HSF1 inhib
CC(NC(=O)COC(=O)c1ccccc1SCC(=O)N1CCCC1)c1ccccc1 (configuration not stated),-,.,.,.,.,-
O=C(CSc1nnnn1-c1ccccc1)Nc1ccccc1,-,-,-,.,-,-
COc1ccc2[nH]c3c(NCCC4=CCCCC4)ncnc3c2c1,-,-,-,-,-,-
COC(=O)CC1C(=O)NCCN1C(=O)CSc1nc2ccccc2c(=O)n1CC(C)C (configuration not stated),-,-,-,-,34,-
Cc1cc(C(=O)N/N=C/c2ccncc2)c(C)o1,-,-,-,.,-,-
O=C(CN1CCN(c2ccccc2)CC1)c1ccc2cc[nH]c2c1,-,-,-,-,38,-
CCc1[nH]nc2c1C(c1ccsc1)C(C#N)=C(N)O2 (configuration not stated),52.8,-,-,-,-,-
O=C(COc1ccc(/C=C\[N+](=O)[O-])cc1)N1CCOCC1,181,-,-,-,-,-
CC1(C)C2CCC(C2)C1(C)NC(=O)CNCC1CCCCC1 (configuration not stated),-,-,-,-,-,-
CC(=O)c1c(-c2ccccc2)c2cc([N+](=O)[O-])ccc2[nH]c1=O,-,-,-,.,-,-
COc1ccc(/C=C/C(=O)C23CC4CC(CC(C4)C2)C3)cc1CN1CCOCC1,122,-,-,-,-,-
COc1ccc(N=C(C)C2=C(O)c3ccccc3C2=O)cc1,67,-,-,-,-,-
O=C(CSc1nc2ccccc2c(=O)n1CCCN1CCOCC1)N1CCN(c2ccccc2)CC1,-,-,-,-,-,-
Nc1nonc1-n1nnc(C(=O)N/N=C/c2ccc(OCc3ccccc3)cc2)c1COc1ccc(F)cc1,-,-,-,.,.,-
Cc1ccc(CNc2nc3ccccc3n2C)cc1,-,-,-,.,-,-
CC(OC(=O)Cn1nnc2ccccc21)C(=O)NC1CCCC1 (configuration not stated),-,-,-,.,-,-
O=C(NC(=S)Nc1ccc2oc(=O)ccc2c1)c1cc2ccccc2o1,-,-,-,.,.,-84
CCOC(=O)c1ccc(NC(=O)/C=C/c2cccs2)cc1,53,-,-,-,-,-
COc1ccc2nc(NC(=O)Cc3cccs3)sc2c1,64.6,-,-,-,-,-
CC(=O)Nc1ccc(N=Nc2ccc(O)cc2)cc1,57.0,-,-,-,-,-
O=C(N/N=C/c1ccc(Cl)c([N+](=O)[O-])c1)c1cc(-c2ccccc2)nc2ccccc12,128,-,-,-,-,-
O=C(C1CC(=O)N(c2ccccc2)C1)N1CCN(c2ccccc2)CC1 (configuration not stated),-,-,-,.,-,-
O=C(/C=C/c1ccc(Cl)cc1Cl)Nc1cccc(S(=O)(=O)NC2=NCCC2)c1,62.6,-,-,-,-,-
O=S(=O)(/N=C(/c1ccccc1Cl)N1CCOCC1)c1ccccc1,-,-,-,-,-,-58
Cc1ccn2cc(-c3cnoc3C)nc2c1,-,-,-,-,-,-
SMILES,HSF-1 act,p-CIP stab down,HSP90 inh,Hsp70 act,NALP1 yeast inh,HSF1 inhib
Cc1cc(NC(=O)Nc2cc(C)nn2-c2ccccc2)n(-c2ccccc2)n1,-,-,-,-,-,-
CCc1nc(NC(=O)c2sc(C)nc2C)sc1C(=O)OC,-,-,-,.,-,-
CCN(CC)c1ccc(/C=N/Nc2nc3ccccc3[nH]2)cc1,431,-,-,-,-,-
COC(=O)c1nnn(CC(=O)NC(=O)Nc2ccc(F)cc2)c1C(=O)OC,55,-,-,-,-,-
Cc1cc(Cl)c2oc(C(=O)N3CCN(c4cccc(C)n4)CC3)c(C)c2c1,73,-,-,.,-,-
Cc1cc(NC(=O)Nc2ccccc2F)ccc1Br,-,-,-,-,-,-
O=c1nc2n(c3ncccc13)CCC2,-,-,16,-,-,-
O=Cc1ccc(N2CCCC2)o1,-,-,-,-,-,-
CCn1cnc2c1c(=O)n(Cc1ccc(C(=O)OC)cc1)c(=O)n2Cc1ccccc1,-,-,-,.,-,-
NC(=O)c1ccc(C(F)(F)F)n(Cc2ccc(Cl)cc2)c1=O,-,-,-,-,-,-
O=C(Nc1nccs1)c1ccc2ccccc2n1,?,-,-,.,-,-
CCc1ccc(N2CC(C(=O)Nc3cccc(S(=O)(=O)N4CCCC4)c3)CC2=O)cc1 (configuration not stated),-,.,.,.,.,-
O=C(/C=C/c1ccc([N+](=O)[O-])s1)N1CCCCC1,61.0,-,-,-,-,-
COc1ccc(NC(=O)CCCn2c(=O)oc3ccccc32)cc1Cl,62.3,-,-,-,.,-
COc1ccc(Cn2nnnc2CN2CCc3ccccc3C2)cc1,-,-,-,-,27,-61
CCCS(=O)(=O)N1CCc2cc(OC)c(OC)cc2C1,-,-,-,-,-,-55
O=S(=O)(/N=C(\c1ccccc1)N1CCOCC1)c1ccc(Cl)cc1,-,-,-,-,-,-
O=C(CSc1nc2ccccc2o1)Nc1ccc(N2CCOCC2)cc1,-,-,-,-,27.9,-
COc1ccc(OC)c(S(=O)(=O)NCc2ccccc2)c1,-,-,-,-,-,-
Cc1nn(C)cc1/C=N\NC(=O)c1ccc2c(c1)c(C)c(C)n2Cc1ccccc1,127.6,-,-,-,-,-
CC(C)NS(=O)(=O)c1ccc(OCC(=O)N2CCCC2)c(Cl)c1,-,-,-,-,-,-53
N#Cc1ccc(OCCN2CCc3ccccc3C2)cc1,85,.,.,.,.,-
COc1cc(C=O)ccc1OC(=O)c1ccncc1,-,-,-,-,-,-
CS(=O)(=O)c1nc(S(=O)(=O)c2ccc(Cl)cc2)c(NCCCN2CCCC2=O)s1,-,-,-,.,-,-
C=CCc1cccc(CNc2nc3ccccc3n2CCN2CCOCC2)c1O,118,-,-,-,-,-
SMILES,HSF-1 act,p-CIP stab down,HSP90 inh,Hsp70 act,NALP1 yeast inh,HSF1 inhib
CCOC(=O)C1(CCCc2ccccc2)CCN(CC(O)CO)CC1 (configuration not stated),.,-,-,-,-,.
OC(COc1ccc(C2C=CCC2)cc1)CN1CCCCC1 (configuration not stated),-,-,-,-,-,-
O=C(NC1CC1)c1ccc2c3c(cccc13)CC2,-,-,-,-,-,-
Nc1c(C(=O)c2ccc(Cl)cc2)sc2nsc(SCCN3CCOCC3)c12,-,-,-,.,-,-
COc1cccc(OCC(=O)NNC(=O)C(=O)Nc2cccc(C)c2)c1,-,-,-,.,-,-
O=C(c1ccc(S(=O)(=O)N2CCCC2)cc1)N1CCCC(C(F)(F)F)C1 (configuration not stated),-,.,.,.,.,-
O=C(NNC(=O)c1ccc(F)cc1F)c1ccc(-n2cnnn2)cc1,-,-,-,.,-,-
COc1ccc(NC(=O)Cn2nnc(C(=O)Nc3ccc(F)c(Cl)c3)c2N)cc1,-,-,-,.,-,-
